# The campaign covered roughly 310,000 compounds. About 14,000 (4.5%) showed an effect of 50% or more. Effects have a minus sign here. The sample holds strong results, similar compounds and a random draw of the others, so the mix is not that of the screen.
# Biological target: human ether-à-go-go-related gene (hERG) potassium channel (human, UniProt Q12809)
# Assay: primary screen, population patch clamp on CHO cells stably expressing hERG; higher = less effect of the substance
# 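Note: peak tail current of the secondary pulse compared with the same well before compound.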
# Chain of human ether-à-go-go-related gene (hERG) potassium channel (Q12809 whole entry, looked up): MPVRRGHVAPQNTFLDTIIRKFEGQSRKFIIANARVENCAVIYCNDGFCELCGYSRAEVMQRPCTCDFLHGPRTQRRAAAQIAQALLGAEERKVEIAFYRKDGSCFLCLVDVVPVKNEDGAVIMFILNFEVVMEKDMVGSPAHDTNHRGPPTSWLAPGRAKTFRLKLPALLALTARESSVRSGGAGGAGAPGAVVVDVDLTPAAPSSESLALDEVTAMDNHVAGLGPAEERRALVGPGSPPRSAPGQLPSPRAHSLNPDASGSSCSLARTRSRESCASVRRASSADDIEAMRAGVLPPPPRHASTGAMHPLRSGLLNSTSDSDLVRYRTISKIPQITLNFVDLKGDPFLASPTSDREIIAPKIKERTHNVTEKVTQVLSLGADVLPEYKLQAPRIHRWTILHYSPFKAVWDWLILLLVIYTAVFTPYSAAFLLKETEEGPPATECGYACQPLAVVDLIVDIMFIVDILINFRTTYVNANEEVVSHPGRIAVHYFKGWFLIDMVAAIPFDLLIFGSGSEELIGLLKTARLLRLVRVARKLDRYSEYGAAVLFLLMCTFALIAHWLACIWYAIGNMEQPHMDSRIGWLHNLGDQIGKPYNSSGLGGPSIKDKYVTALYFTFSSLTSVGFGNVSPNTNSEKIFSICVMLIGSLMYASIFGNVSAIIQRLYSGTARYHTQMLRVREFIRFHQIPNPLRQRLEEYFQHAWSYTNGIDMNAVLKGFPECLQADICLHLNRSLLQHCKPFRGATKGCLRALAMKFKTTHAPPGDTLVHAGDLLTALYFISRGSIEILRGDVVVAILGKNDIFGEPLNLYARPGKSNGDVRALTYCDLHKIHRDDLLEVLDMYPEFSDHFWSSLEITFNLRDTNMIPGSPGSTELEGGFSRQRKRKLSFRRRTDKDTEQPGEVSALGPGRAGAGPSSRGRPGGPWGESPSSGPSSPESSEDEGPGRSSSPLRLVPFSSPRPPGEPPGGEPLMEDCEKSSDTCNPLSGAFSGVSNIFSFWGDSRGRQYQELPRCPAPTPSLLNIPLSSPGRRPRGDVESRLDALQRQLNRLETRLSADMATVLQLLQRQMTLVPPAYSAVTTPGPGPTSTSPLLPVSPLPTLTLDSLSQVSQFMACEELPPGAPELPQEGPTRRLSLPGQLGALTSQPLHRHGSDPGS
row,SMILES,"hERG current change (%, negative = inhibition) at 10uM [%]"
1,CCCCCCCNC(=O)C1(CC2CC(c3ccc(Cl)cc3)=NO2)CCN(C(=O)C2CCCC2)CC1 (stereo not shown),-55.8
2,CCCCN(C)C1CCN(C(=S)Nc2ccc(OCC)cc2)CC1,-76.7
3,COc1ccc(N2CC(C(=O)Nc3nc4ccc(OC)cc4s3)CC2=O)cc1 (stereo not shown),-58.8
4,CC(Oc1cc2oc(=O)c3c(c2cc1Cl)CCCC3)C(=O)NCc1ccncc1 (stereo not shown),-41.8
5,O=C(Nc1cccc(-c2nnc(-c3ccccc3)o2)c1)C1CC1,-19.3
6,Cc1ccc(S(=O)(=O)Nc2c(C)n(C)n(-c3ccccc3)c2=O)cc1,9.73
7,O=C(CN1CCN(c2ccc(Cl)cc2)CC1)NCc1ccccc1,-51.3
8,Cc1cc(/C=N/n2cnnc2)c(C)n1-c1cccc(Cl)c1,-22.2
9,CCOc1ccc(N(CC(=O)NC2CCCC2)C(=O)CCC(=O)Nc2ccccn2)cc1,-56.2
10,CCCCn1c(-c2csc(CCC)c2)n[nH]c1=S,14.8
11,CCN(CC)CCCn1c(SCC(=O)Nc2cccc(F)c2)nnc1-c1ccoc1C,-68.2
12,O=C(CSc1nc2ccccc2o1)NC(=O)NCc1ccccc1,8.99
13,O=[N+]([O-])c1cccc(CN2CCCCCC2)c1,5.75
14,CN(C(=O)CSc1nc2cc(C(=O)O)ccc2c(=O)n1Cc1ccccc1)C1CCS(=O)(=O)C1 (stereo not shown),37.8
15,COc1cc2nc(Nc3ccc(C)c(Cl)c3)nc(N)c2cc1OC.Cl,4.1
16,COc1ccc(NC(=O)CSc2nc3c(c(-c4cccs4)c2C#N)CN(C)CC3)cc1OC,1.65
17,COc1ccc2cc(CN(C(=O)Nc3ccccc3)C3CCCC3)c(=O)[nH]c2c1,-60.5
18,S=C(Nc1ccccc1Oc1ccccc1)NC1CCCC1,-0.79
19,c1ccc(CC2CCN(Cc3nc(-c4ccccc4)no3)CC2)cc1,-8.93
20,COc1cc(CNCCc2ccc3c(c2)OCO3)cc(OC)c1OC.O=C(O)C(=O)O,-14.2
21,COC1=CC(=O)C[C@@H](C)[C@]12Oc1c(Cl)c(OC)cc(OC)c1C2=O,-9.99

row,SMILES,"hERG current change (%, negative = inhibition) at 10uM [%]"
1,Cc1ccc2nc(NC(=O)c3ccc(Br)o3)sc2c1,20.6
2,Cl.O=C(NCC(c1cccs1)N1CCOCC1)c1cc2ccccc2o1 (stereo not shown),-15.7
3,COc1ccccc1NC(=S)N(Cc1ccco1)Cc1cc2cc(C)ccc2[nH]c1=O,3.67
4,COc1ccc(C(=O)N/C(=C\c2cc(OC)c(OC)cc2[N+](=O)[O-])C(=O)NCCO)cc1,17.3
5,O=C(c1ccoc1)N1CCCC(N2CCN(c3ccc(F)cc3)CC2)C1 (stereo not shown),-48.1
6,COc1ccc(CNC(=O)c2oc3ccc(S(=O)(=O)N4CCOCC4)cc3c2C)cc1,7.71
7,COc1ccc(NC(=O)[C@@H]2CCCN2C(=O)[C@@H]2Cc3ccccc3CN2C(=O)OC(C)(C)C)cc1,14.8
8,O=C(CSc1ccc2nnc(-c3ccccn3)n2n1)Nc1ccccc1F,-14.7
9,Cc1ccc(C)c(-n2c(C)cc(/C=N/NC(=O)c3c(C)nc4cc(C)ccn34)c2C)c1,-0.122
10,O=C(c1cc2nc(-c3ccccc3)cc(C(F)(F)F)n2n1)N1CCN2CCCC2C1 (stereo not shown),-30.3
11,O=c1[nH]c(=S)n(C2CC2)c(O)c1C=NCC1CCCO1 (stereo not shown),-6.97
12,COC(C(=O)Nc1ccnn1C1CCN(Cc2ccc(C)o2)CC1)c1ccccc1 (stereo not shown),-2.65
13,COC(=O)c1ccc(/C=N/NC(=O)CC(=O)NCC(C)C)cc1,20.5
14,CC1(c2ccccc2)NC(=O)N(CC(=O)Nc2nnc(C3CC3)s2)C1=O (stereo not shown),12.1
15,COc1ccc(OC)c(NC(=O)CSc2nc3ccccc3c(=O)n2CC2CCCO2)c1 (stereo not shown),-41.2
16,O=C(c1ccco1)N1CCN(S(=O)(=O)c2ccc3c(c2)OCCO3)CC1,-0.283
17,COc1ccc(Nc2ncnc3ccccc23)c(OC)c1.Cl,-10.2
18,CC(CNCc1ccc2c(c1)OCO2)NCc1ccc2c(c1)OCO2 (stereo not shown),-54.5
19,FC(F)(F)Oc1ccc(NC(=S)NCc2ccccc2)cc1,4.62
20,O=C(CNCC1CCCO1)Nc1ccccc1N1CCCCCC1.O=C(O)C(=O)O (stereo not shown),-6.51
21,COc1cc(CCC(=O)Nc2ccc(Cl)c(C(F)(F)F)c2)cc(OC)c1OC,13.1

row,SMILES,"hERG current change (%, negative = inhibition) at 10uM [%]"
1,O=C(c1ccc(CS(=O)Cc2ccc(Cl)cc2)o1)N1CCN(c2ccc(F)cc2)CC1 (stereo not shown),-62.1
2,N#C/C(C(=O)N1CCOCC1)=C1\Nc2ccccc2S1,2.1
3,CC(O)CNCCCOc1ccc(Cl)cc1C(C)(C)C.O=C(O)C(=O)O (stereo not shown),-15.9
4,Cl.O[Si](CCCN1CCCCC1)(c1ccc(F)cc1)C1CCCCC1 (stereo not shown),-54.3
5,CCN1CCN(c2cc(C)c3cc(NC(=O)c4cccnc4Cl)ccc3n2)CC1,-6.83
6,OCCC1CN(Cc2cccn2-c2cccnc2)CCN1Cc1ccccc1 (stereo not shown),-42.4
7,O=C(O)C(=O)O.c1ccc(CN2CCC(N3CCC(N4CCCCCC4)CC3)CC2)cc1,16.5
8,CC(C)(C)NC(=O)COc1coc(CN2CCN(C(=O)c3ccco3)CC2)cc1=O,20.1
9,CS(=O)(=O)N1CCN(C(=O)Cc2ccc([N+](=O)[O-])cc2)CC1,0.692
10,O=C(CCc1nc(-c2ccc(Cl)cc2)no1)NCc1ccccc1CN1CCOCC1,-65.5
11,Cc1ccccc1-c1nc(CN2CCC(C(=O)NCc3cccnc3)CC2)c(C)o1,-32.8
12,CCc1cccc(NC(=O)C2CCCN2S(=O)(=O)c2cccc3cccnc23)c1 (stereo not shown),-10.4
13,CC(C)CCn1c(SCC(=O)Nc2ccccc2C(F)(F)F)nc2nccnc2c1=O,-21.6
14,O=C(COc1ccc(Br)cc1CO)Nc1ccccc1F,-2.36
15,COc1cc(OC)cc(C(=O)NNC(=S)NC(=O)c2cccnc2)c1,14.4
16,COc1ccc(-n2cc(CN3CCC(OC)CC3)c(-c3cccc(F)c3)n2)cc1,-13.5
17,Cc1nc(-c2cccnc2)sc1C(=O)N/N=C/c1ccccc1Cl,-75.5
18,CCOc1ccc(/C=N/NC(=O)c2ccc(Cn3cc(Br)cn3)o2)cc1,-56.4
19,Cn1cc(CN2CCN(Cc3ccccc3)C(CCO)C2)c(-c2ccccc2)n1 (stereo not shown),-37.9
